Experiments:
Experiment in all cases: PBM binding z-score (relative to random genomic background probes); higher = stronger binding; sequences stand for … in GC…GCGATTGACAGCGTAGAATGAAGG
[1] = system: PPARg:RXRa DBDmut IVT, anti-RXR (DBD mutation: RXRa K156A/R161A, NR concentration 270 nM, RXRa partner concentration 90 nM)
In short: (§1)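 The probes on custom Agilent 4×180K protein-binding microarrays were double-stranded, with 34-nt variable regions bearing direct-repeat seeds, single-nucleotide variants, half-site ablations and random human genomic background sequences. Incubation lasted 1 h with ligand-free nuclear receptor dimers in PBS pH 7.4, 2% milk, 0.02% Triton X-100, 1 mM DTT, 0.2 mg/mL BSA and 0.4 mg/ml salmon testes DNA. Antibodies against each partner (one per run) detected bound dimers, and fluorescence scans were regression-normalized. Binding z-scores take the random background probes as reference.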

[2] = system: PPARg:RXRa IVT, anti-PPARg (NR concentration 270 nM, RXRa partner concentration 90 nM)
In short: as §1

[3] = system: PPARg DBDmut:RXRa IVT, anti-PPARg (DBD mutation: PPARg1 K132A/R137A, NR concentration 270 nM, RXRa partner concentration 90 nM)
In short: as §1

[4] = system: PPARg DBDmut IVT, anti-PPARg (DBD mutation: PPARg1 K132A/R137A, NR concentration 270 nM)
In short: as §1

[5] = system: PPARg homodimer (NR concentration 180 nM)
In short: as §1

[6] = system: PXR:RXRa (NR concentration 270 nM, RXRa partner concentration 90 nM)
In short: as §1

[7] = system: PXR homodimer (NR concentration 270 nM)
In short: as §1

[8] = system: RARa:RXR (NR concentration 270 nM, RXRa partner concentration 90 nM)
In short: as §1

[9] = system: RARa homodimer (NR concentration 270 nM)
In short: as §1

[10] = system: RARb:RXRa (NR concentration 270 nM, RXRa partner concentration 90 nM)
In short: as §1

[11] = system: RARb homodimer (NR concentration 270 nM)
In short: as §1

[12] = system: RARg homodimer (NR concentration 270 nM)
In short: as §1

[13] = system: RXRa DBDmut IVT, anti-RXR (DBD mutation: RXRa K156A/R161A, NR concentration 90 nM)
In short: as §1

[14] = system: RXRa homodimer (NR concentration 180 nM)
In short: as §1

[15] = system: THRa:RXRa (NR concentration 90 nM, RXRa partner concentration 90 nM)
In short: as §1

[16] = system: THRa homodimer (NR concentration 90 nM)
In short: as §1

[17] = system: VDR homodimer (NR concentration 270 nM)
In short: as §1

[18] = system: VDR:RXRa (NR concentration 270 nM, RXRa partner concentration 90 nM)
In short: as §1

[19] = system: RARg:RXRa (NR concentration 270 nM, RXRa partner concentration 90 nM)
In short: as §1

Row | Sequence | PBM binding z-score [1] | PBM binding z-score [2] | PBM binding z-score [3] | PBM binding z-score [4] | PBM binding z-score [5] | PBM binding z-score [6] | PBM binding z-score [7] | PBM binding z-score [8] | PBM binding z-score [9] | PBM binding z-score [10] | PBM binding z-score [11] | PBM binding z-score [12] | PBM binding z-score [13] | PBM binding z-score [14] | PBM binding z-score [15] | PBM binding z-score [16] | PBM binding z-score [17] | PBM binding z-score [18] | PBM binding z-score [19]
1 | CGAACTAGGTCAACGACAGTGAATCTCCGCACGC | 7.66 | 7.96 | 4.33 | 5.05 | 2.87 | 0.983 | -0.0485 | 1.99 | -0.0648 | 3.83 | 2.87 | 4.2 | 1.61 | 2.45 | 2.54 | 1.08 | 0.435 |  | 
2 | CCTCGGAGGACAACAGGATGTCAGAGCTGCCAGA | 0.0272 | -0.669 | -0.339 | -1.74 | -0.00372 | -0.729 | -0.378 | -0.712 | -0.0154 | 1.13 | 0.537 | 1.19 | -0.233 | -0.144 | 0.449 | -0.131 | -0.662 | -0.45 | 
3 | AGTCAAAGTTCAGGACGAGGTACCGTAAAGCACG | -0.264 | 0.999 | -0.0468 | -0.427 | 0.643 | 2.17 | 0.824 | 2.02 | 0.582 | 4.34 | 3.04 | 4.98 | 2.91 | 3.07 | 2.66 | 0.724 | 1.78 |  | 
4 | CCTTACGGGTCACTCCAGGTTCTAGCATCGGAGT | 2.92 | 3.24 | 0.0574 | -0.343 | 1.37 | 3.13 | -0.323 | 3.39 | 0.55 | 3.63 | 2.64 | 4.07 | 1.4 | 4.18 | 4.32 | 0.0825 | 1.07 |  | 
5 | TCTGCTAGGTCAGGTGGTCAGCTAACGAGCTGCC | 2.43 | 2.96 | -0.185 | -0.486 | -0.444 | 0.451 | -0.687 | 1.18 | -1.1 | 3.38 | 2.83 | 3.58 | 0.176 | 1.66 | 1.77 | 0.331 | -0.539 |  | 
6 | CCTAGTTGGTCAAGGTCACACATGCTATAGGTAC | 2.61 | 3.82 | 1.11 | 1.14 | 3.65 | 4.24 | 2.57 | 4.11 | 2.64 | 4.14 | 4.33 | 4.71 | 2.2 | 4.11 | 3.96 | 4.12 | 3.99 | 4.33 | 
7 | GCTGCTAGGTCAGGTTGGTCTGCTAACGGGTACG | 3.08 | 2.35 | -0.411 | -0.998 | 0.673 | 0.505 | -0.437 | 0.971 | 0.182 |  | 2.51 | 3.25 | 0.755 | 1.04 | 1.89 | 0.834 | 0.554 | 0.509 | 2.46
8 | TCTCGGAGGACACGAAGGTCAGCGCTTTCCAGAG | 1.48 | 1.41 | -0.389 | -0.884 | 2.23 | 2.49 | 0.985 | 3.06 | 0.313 | 3.95 | 3.93 | 4.24 | 0.82 | 2.38 | 3.23 | 1.21 | 1.46 |  | 
9 | AATACAGGGTCCTCGTAGGCCAGAGTACGCACAG | -0.234 | 0.716 | -0.242 | 0.0325 | -0.0615 | -0.282 | -0.0675 | -0.118 | -0.348 | 0.268 | 0.334 | 0.183 | -0.129 | 0.449 | 1.16 | 0.203 | 0.487 |  | 
10 | GATACAGGGTGAAGGCCAGAGTACGCGTATTGAT | 0.737 | 1.34 | -0.37 | -0.0968 | -0.218 | -0.324 | -0.0784 | -0.132 | -0.36 | 0.882 | 0.673 | 0.704 | -0.695 | 0.721 |  | -0.473 | -0.248 | -0.32 | 
11 | CGTCCAAGGTCATGGGAGGTCAGTGAAGACAGAT | 2.93 | 4.47 | 0.44 | -0.0199 | 4.73 | 7.17 | 5.18 | 6.5 | 2.4 | 5.61 | 5.85 | 7.97 | 3.73 | 7.56 | 5.51 | 3.83 | 4.5 |  | 
12 | CCAACTAGGTCATTGACAGGACAGTGAATAGTAA | 7.67 | 7.49 | 1.99 | 0.953 | 1.89 | 1.68 | 0.805 | 2.23 | 1.58 | 3.77 | 2.83 | 4.34 | 2.47 | 2.61 | 2.88 | 1.31 | 1.64 |  | 
13 | ATCTCTAGGTAACAAGGTCAGTGAAAGAGAGGAC | 4.43 | 4.75 | 1.63 | 1.14 | 2.4 | 1.98 | 1.12 | 2.3 | 1.5 | 3.07 | 3.49 | 3.28 | 0.451 | 2.26 | 3.07 | 2.37 | 1.78 |  | 
14 | TCTGCTTGGTCAACGATGGTCAGCTAATCTGCTA | 0.689 | 0.425 | 0.225 | -0.53 | -0.633 | -0.0602 | -0.841 | 0.401 | -1.62 | 1.17 | 0.448 | 0.624 | -0.0435 | 0.237 | 0.139 | -1.13 | -1.09 |  | 

From the supplement of paper PMC6555819
